This note sets out measurements from PubChem BioAssay (NCATS).

Unmarked numbers belong to inactive results. Inconclusive results are not listed. Activity calls are given as the source filed them. Unless noted, calls follow the shape of the dose curve; as a rule, active = well fitted curve in the direction sought with a large enough effect; inconclusive = small, poorly fitted or top-dose-only effect, or another doubt; inactive = no such curve, though single readings can be large; an effect the other way counts as inactive or inconclusive.

For experiment [1], the target named is Glutaminase kidney isoform, mitochondrial (Homo sapiens) (UniProt O94925). The experiment in a line: qHTS for Inhibitors of Glutaminase (GLS): LOPAC Validation (AID 624146). Also: nearly all actives have a fitted effect of over 60% in size. Also: potency is read from the fitted curve at half-maximal effect. The method, boiled down: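 Coupled fluorescence readout: glutamate oxidase/HRP/Amplex Red detect glutamate formed by hKGA from L-glutamine (1 mM solution added). Buffer 45 mM KH2PO4 pH 8.2, 0.02% Tween-20; reads at t0 and 30 min RT.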
For orientation: qHTS replaces the single test concentration by a dilution series.

The nature of experiment [2]: qHTS of Trypanosoma Brucei Inhibitors: LOPAC Validation (AID 624147). Also: potency is read from the fitted curve at half-maximal effect. The essentials: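 Readout: single end-point luminescence (Kinase-Glo Plus, 10 min). Reaction conditions were TbPYK/substrate plus 130 uM ADP, 45 min at RT, pH 7.2 TEA buffer. No-enzyme wells served as controls, and data were normalized before concentration-response fitting.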
The target in experiment [3] is Glucagon-like peptide 1 receptor (Homo sapiens) (UniProt P43220). As to the kind of experiment: qHTS of GLP-1 Receptor Agonists: LOPAC Validation (AID 624148).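 Also: luminescence from a luciferase reporter switched on by cAMP; 0% is about no effect; higher luminescence signal means agonism.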 The method, boiled down:
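Agonism scored as increased luciferase luminescence driven by cAMP in HEK293 clones carrying GLP-1R. Cells settled 12 hours, received compound for 4-6 hr at 37 deg C, 5% CO2, and were read after 12 min detection reagent at RT.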

Experiment [4] is described as follows: qHTS of Nrf2 Activators: LOPAC Validation (AID 624149). Also: 0% is about no effect. The essentials:
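Luciferase signal from ARE activation, read with Steady-Glo after 30 min at room temperature. Compounds were pin-transferred onto AREc32_Fluc cells (1000/well, OPTI-MEM/5% FBS, seeded overnight) and left 24 hr at 37 deg C.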

A short description of experiment [5]: HTS Assay for Allosteric Antagonists of the Human D2 Dopamine Receptor: Hit Validation in HTRF (AID 624455). Also: potency is read from the fitted curve at half-maximal effect.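 Also: stable D1 dopamine receptor cell line scored for blocking the D1 response.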 The essentials:
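Inhibition of the D1-mediated response was measured by HTRF. Cells used were a line stably expressing the D1 dopamine receptor.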

For experiment [6], the target named is Luciferin 4-monooxygenase (Photinus pyralis) (UniProt P08659). The experiment in a line: Biochemical firefly luciferase enzyme assay for NPC (AID 624030). Also: nearly all actives have a fitted effect of over 70% in size. Also: potency is read from the fitted curve at half-maximal effect. The essentials: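 Direct inhibition of firefly luciferase enzyme (10 nM final, 50 mM Tris Acetate) assessed by luminescence within 5 minutes. Percent activity scaled between DMSO and PTC124 positive control, with concentration-effect curves classified by fit quality and response.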

The nature of experiment [7]: S16 Schwann cell viability assay (CellTiter-Glo assay) (AID 624031). Also: nearly all actives have a fitted effect of over 70% in size. Also: potency is read from the fitted curve at half-maximal effect. The essentials: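 Parental S16 cells, 24 h compound, 37 °C. ATP-luminescence viability; DMSO = 0% activity, empty wells as reference; curves classified by fit quality and efficacy.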
Experiment [8] in a line: S16 Schwann cell PMP22 intronic element firefly luciferase assay (AID 624032). Also: nearly all actives have a fitted effect of over 30% in size. Also: potency is read from the fitted curve at half-maximal effect. The method, boiled down: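 Luciferase reporter of PMP22 intronic-element expression in stably transfected S16 rat Schwann cells, read by ONE-Glo luminescence after 24 h compound exposure at 37 C. Activity scaled between DMSO (0%) and positive-control PTC124; concentration-effect curves quality-classified.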

A short description of experiment [9]: S16 Schwann cell PMP22 intronic element beta-lactamase assay (AID 624044; calls by dose curve;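 also: 0% = DMSO and -100% = potassium clavulanate positive control; nearly all actives have a fitted effect of over 15% in size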). The method, boiled down:
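Beta-lactamase reporter under a PMP22 intronic regulatory element in stable S16 rat Schwann cells; 24 h compound exposure. 460 nm blue signal normalized between DMSO (0%) and potassium clavulanate, with 535 nm FRET tracking viability; curves classed by r2 and response.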

Experiment [10] is described as follows: qHTS assay for small molecule agonists of the antioxidant response element (ARE) signaling pathway (AID 651741; active = well fitted activation curve with a large enough effect in the signal ratio; the % refers to the signal ratio; also: potency is read from the fitted curve at half-maximal effect). The essentials: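 Beta-lactamase reporter under ARE control in HepG2 cells, 2,000 per well, was induced by 16 h compound treatment at 37 C. Read-out was fluorescence from LiveBLAzer B/G FRET substrate after 2 h at room temperature.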
Experiment [11] can be described thus: qHTS assay for small molecule activators of the p53 signaling pathway (AID 651743; active = well fitted activation curve with a large enough effect in the signal ratio, not every such curve was filed as active; the % refers to the signal ratio; also: series mostly up to about 92 µM; % of control where 0% means no effect). To be noted: HCT-116 p53RE-bla, beta-lactamase FRET ratio, 16 h; activation: hits give high values. The essentials:
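After 16 hours compound treatment at 37 C, HCT-116 cells stably expressing p53RE-driven beta-lactamase were loaded with LiveBLAzer B/G FRET substrate for 2 hours at room temperature. Fluorescence intensity served as the p53 activation read-out.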

Luciferin 4-monooxygenase (Photinus pyralis), sequence (P08659 whole entry, looked up): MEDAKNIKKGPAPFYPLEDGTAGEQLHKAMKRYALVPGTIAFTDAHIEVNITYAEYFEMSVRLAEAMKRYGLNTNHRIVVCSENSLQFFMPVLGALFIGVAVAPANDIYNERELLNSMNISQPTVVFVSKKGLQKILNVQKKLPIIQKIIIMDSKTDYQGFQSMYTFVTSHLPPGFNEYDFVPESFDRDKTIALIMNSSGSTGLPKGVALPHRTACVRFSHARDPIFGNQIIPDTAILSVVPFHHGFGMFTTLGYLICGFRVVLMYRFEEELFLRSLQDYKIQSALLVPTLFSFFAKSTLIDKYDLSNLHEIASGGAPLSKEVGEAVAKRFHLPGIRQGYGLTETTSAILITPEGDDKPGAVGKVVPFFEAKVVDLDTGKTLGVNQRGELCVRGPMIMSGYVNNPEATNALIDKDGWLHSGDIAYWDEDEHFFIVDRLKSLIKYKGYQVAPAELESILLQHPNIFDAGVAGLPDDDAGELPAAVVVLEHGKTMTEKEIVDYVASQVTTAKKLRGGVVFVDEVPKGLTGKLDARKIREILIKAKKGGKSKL
Glucagon-like peptide 1 receptor (Homo sapiens), sequence (P43220 whole entry, looked up): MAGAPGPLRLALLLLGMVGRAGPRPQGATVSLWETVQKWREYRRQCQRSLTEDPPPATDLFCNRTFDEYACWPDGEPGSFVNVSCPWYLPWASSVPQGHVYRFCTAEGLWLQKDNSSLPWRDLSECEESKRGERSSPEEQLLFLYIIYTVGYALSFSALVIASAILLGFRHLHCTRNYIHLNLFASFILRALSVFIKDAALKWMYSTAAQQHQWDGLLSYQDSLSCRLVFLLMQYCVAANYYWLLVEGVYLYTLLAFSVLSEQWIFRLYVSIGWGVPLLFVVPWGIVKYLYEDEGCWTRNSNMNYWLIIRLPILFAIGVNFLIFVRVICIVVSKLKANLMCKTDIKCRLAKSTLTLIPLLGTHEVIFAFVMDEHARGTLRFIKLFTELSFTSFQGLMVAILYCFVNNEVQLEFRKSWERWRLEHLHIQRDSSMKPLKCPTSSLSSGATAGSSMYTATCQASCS
Glutaminase kidney isoform, mitochondrial (Homo sapiens), sequence (O94925 whole entry, looked up, canonical isoform): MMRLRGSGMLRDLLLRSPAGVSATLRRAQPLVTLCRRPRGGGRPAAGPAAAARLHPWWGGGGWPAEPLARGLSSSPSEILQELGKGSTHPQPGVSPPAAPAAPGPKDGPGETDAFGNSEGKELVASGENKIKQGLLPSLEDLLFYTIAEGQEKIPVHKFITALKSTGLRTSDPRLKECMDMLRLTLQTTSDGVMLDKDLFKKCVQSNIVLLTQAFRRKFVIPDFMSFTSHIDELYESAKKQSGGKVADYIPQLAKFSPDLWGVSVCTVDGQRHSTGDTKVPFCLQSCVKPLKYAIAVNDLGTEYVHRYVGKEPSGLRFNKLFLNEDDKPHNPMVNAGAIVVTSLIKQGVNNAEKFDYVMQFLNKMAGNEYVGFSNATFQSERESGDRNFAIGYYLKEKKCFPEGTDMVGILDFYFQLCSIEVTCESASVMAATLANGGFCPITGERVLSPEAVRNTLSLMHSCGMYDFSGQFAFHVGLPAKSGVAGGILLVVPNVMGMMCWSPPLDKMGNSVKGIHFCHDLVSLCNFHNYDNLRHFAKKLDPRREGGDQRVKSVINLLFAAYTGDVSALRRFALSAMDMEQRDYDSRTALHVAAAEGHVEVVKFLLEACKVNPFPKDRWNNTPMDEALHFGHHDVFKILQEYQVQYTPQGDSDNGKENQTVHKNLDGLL

In the case of `CC1(C(=O)O)C2CCC(O2)C1(C)C(=O)O` (stereo unspecified), the Potency entry in experiment [1], in [2], in [4] and in experiment [5] was “inactive” each time. For the same molecule, in experiment [3], the molecule was classed as inactive.

Take `c1ccc2cc(CC3=NCCN3)ccc2c1`: the Potency result in experiment [6], in [7], in experiment [8], in experiment [1], in [2] and in [4] was “inactive” each time. Moreover, the Potency entry in experiment [5] is “inactive”. In [3], the molecule was classed as inactive.

`CN1C2CCC1CC(OC(c1ccccc1)c1ccccc1N)C2` (stereo unspecified): the Potency entry in experiment [1], in experiment [2] and in experiment [5] was “inactive” throughout. Further, the molecule was classed as inactive in experiment [3].

Turning to `COc1ccc2c(c1O)-c1cccc3c1[C@@H](C2)N(C)CC3`, the Potency in experiment [1] is 3550 nM (active). For the same molecule, the Potency result in [2] and in experiment [5] was “inactive” throughout. Besides, in [3], the call was inactive.

Turning to `C=CCN(C1=NCCN1)c1c(Cl)cccc1Cl`, the Potency entry in experiment [6], in experiment [7], in experiment [8], in experiment [1], in experiment [2] and in experiment [4] was “inactive” each time. Besides, the Potency entry in experiment [5] is “inactive”. For the same molecule, in [3], the molecule was called inactive.

As to `CCCN(CCC)C1Cc2cc(OC)c(OC)cc2C1`, the Potency result in experiment [1], in experiment [2], in experiment [4] and in experiment [5] was “inactive” each time. Moreover, the outcome in [3] was inactive.

Consider `Cc1cc([C@@H]2CCCN2C)on1`, for which the Potency result in experiment [1], in [2], in experiment [4] and in experiment [5] was “inactive” throughout. Further, the molecule was called inactive in experiment [3].

Consider `CC12NC(Cc3ccccc31)c1ccccc12` (stereo unspecified), for which the Potency result in experiment [6], in experiment [8], in [9], in experiment [1], in experiment [2] and in [4] was “inactive” each time. Besides, the Potency entry in experiment [5] is “inactive”. Besides, the outcome in [3] was inactive.

In the case of `CN1c2ccccc2C(NCCCCCCC(=O)O)c2ccc(Cl)cc2S1(=O)=O` (stereo unspecified), the Potency entry in experiment [6], in experiment [7] and in experiment [8] was “inactive” throughout.

`CCC1(c2ccccc2)C(=O)NC(=O)NC1=O`: the Potency entry in experiment [6], in experiment [7], in experiment [8] and in [9] was “inactive” throughout.

Regarding `O=c1c2ccccc2[se]n1-c1ccccc1`, the Potency in experiment [6] was 8090 nM (active); in experiment [7] it was 12800 nM (active); in experiment [8], 28700 nM (active); in [1], 2820 nM (active); in experiment [2], 19000 nM (active). Besides, in experiment [3], the outcome was inactive. Moreover, the Potency entry in experiment [5] is “inactive”.

Regarding `C[N+](C)(C)CC#CCOC(=O)Nc1cccc(Cl)c1`, the Potency entry in experiment [1], in [2], in [4] and in [5] was “inactive” each time. Further, the molecule was called inactive in experiment [3].

With `CCS(=O)(=O)Nc1cccc(C(=C2CCCCC2)c2cnc[nH]2)c1`, the Potency entry in [1], in experiment [2], in experiment [4] and in experiment [5] was “inactive” each time. For the same molecule, the molecule was classed as inactive in [3].

Regarding `COC1=CC=C2[C@H]3Cc4ccc(OC)c5c4[C@@]2(CCN3C)[C@H]1O5`, the Potency entry in experiment [6], in experiment [7], in experiment [8] and in [9] was “inactive” in each case.

For the molecule `O=C1CCCCC1CN1CCCCC1` (stereo unspecified), the Potency result in experiment [6], in experiment [7] and in experiment [9] was “inactive” throughout.

Turning to `Cc1sc2ccccc2c1CC1=NCCN1`, the Potency result in [6], in [7], in [8], in experiment [9], in experiment [2] and in experiment [5] was “inactive” each time. The call in [3] was inactive.

Turning to `O=C(CCl)c1ccc(Oc2ccc(C(=O)CCl)cc2)cc1`, the Potency result in experiment [7], in [8] and in [9] was “inactive” throughout.

Turning to `CCNC(=O)[C@H]1O[C@@H](n2cnc3c(N)ncnc32)[C@H](O)[C@@H]1O`, the Potency entry in experiment [1], in experiment [2], in experiment [4] and in experiment [5] was “inactive” each time. Moreover, the molecule was classed as inactive in experiment [3].

Regarding `CCN1C[C@@]2(COC)C3[C@@H](OC)C4[C@@H]1C3([C@@H]1C[C@]3(O)[C@H](OC(=O)c5ccccc5)[C@@H]1[C@]4(OC(C)=O)[C@@H](O)[C@@H]3OC)[C@H](OC)C[C@H]2O`, the Potency entry in experiment [1], in experiment [2] and in experiment [5] was “inactive” throughout. The outcome in experiment [3] was inactive.

With `COc1cc(CC(C)N)c(OC)cc1I` (stereo unspecified), the Potency entry in experiment [1], in experiment [2], in experiment [4] and in experiment [5] was “inactive” in each case. Also, the result in experiment [3] was inactive.

Regarding `c1csc(C2(N3CCCCC3)CCCCC2)c1`, the Potency result in experiment [6], in experiment [7], in [8] and in experiment [9] was “inactive” throughout.

`CN1CC[C@@]2(C)c3cc(OC(=O)Nc4ccccc4)ccc3N(C)[C@@H]12`: in [1], the Potency is 1120 nM (active). Also, the Potency result in experiment [2] and in experiment [5] was “inactive” each time. Besides, the result in experiment [3] was inactive.

On to `OCc1cnc[nH]1`, for which the Potency entry in experiment [1], in experiment [2], in experiment [4] and in experiment [5] was “inactive” throughout. In addition, the molecule was classed as inactive in [3].

As for `CC(C)(O)[C@@H]1C2OC(=O)[C@@H]1[C@]1(O)C[C@H]3O[C@]34C(=O)O[C@H]2[C@]14C` (tested in a mixture with another compound), the Potency result in experiment [1], in [2], in experiment [4] and in experiment [5] was “inactive” in each case. Moreover, the call in [3] was inactive.

With `O=[N+]([O-])c1cc(I)c(O)c(I)c1`, the Potency result in experiment [7] and in experiment [8] was “inactive” in each case.

`CC(C)[C@@]1(NC(=O)[C@@H]2C[C@@H]3c4cccc5[nH]cc(c45)C[C@H]3N(C)C2)O[C@@]2(O)[C@@H]3CCCN3C(=O)[C@H](Cc3ccccc3)N2C1=O`: the Potency entry in experiment [6] and in experiment [2] was “inactive” throughout. Further, in experiment [3], the call was inactive. Besides, the Potency in experiment [5] was 51.7 nM (active).

Take `[N-]=[N+]=CC(=O)OCC(N)C(=O)O` (stereo unspecified): the Potency entry in experiment [6], in [7], in [8] and in [9] was “inactive” in each case.

Take `C/C(=C\c1csc(C)n1)[C@@H]1C[C@@H]2O[C@]2(C)CCC[C@H](C)[C@H](O)[C@@H](C)C(=O)C(C)(C)[C@@H](O)CC(=O)O1`: the Potency result in [6] is “inactive”. In experiment [8], the Potency was 57.3 nM (active).

Regarding `CC(C)(C)c1o[nH]c(=O)c1CC(N)C(=O)O` (stereo unspecified), the Potency entry in experiment [1], in experiment [2], in experiment [4] and in experiment [5] was “inactive” each time. Besides, the molecule was called inactive in [3].

In the case of `[Cl-].[Cl-].[Hg+2]`, the Potency in [6] was 12800 nM (active); in experiment [7], 2560 nM (active); in [8], 809 nM (active); in [10], 29800 nM (active). Further, the activation in experiment [11] is 5.15%.

`C[N+]1(C)C2CCC1CC(OC(=O)c1c[nH]c3ccccc13)C2` (stereo unspecified): the Potency result in experiment [6], in experiment [7], in [8], in [1], in [2] and in experiment [4] was “inactive” each time. Also, in experiment [5], the Potency entry is “inactive”. For the same molecule, the molecule was classed as inactive in experiment [3].

With `CCCN1CCc2cc(O)cc3c2[C@H]1Cc1ccc(O)c(O)c1-3`, the Potency was 1410 nM (active) in [1] and 65.1 nM (active) in experiment [5]. The Potency entry in experiment [2] is “inactive”. In addition, the result in experiment [3] was inactive.

Regarding `CCCN1CC[C@@H]2c3cc(O)ccc3CC[C@@H]21`, the Potency result in [2] was “inactive”. Also, the outcome in [3] was inactive.

Regarding `CN1CCc2cc(O)cc3c2[C@H]1Cc1ccc(O)c(O)c1-3`, in [3], the call was inactive.

As to `CCCN(CCC)CCc1ccc(O)c(O)c1`, the Potency result in experiment [2] and in [4] was “inactive” in each case. In addition, the molecule was classed as inactive in [3]. Moreover, in [5], the Potency was 92 nM (active).
